{"source": "paper PMC4336329", "about": "(PLoS ONE, 2015)", "note": "The campaign covered roughly 310,000 compounds. About 14,000 (4.5%) showed an effect of 50% or more. Effects have a minus sign here. The list comes from a sample in which strong results are over-represented; it also holds similar structures and randomly drawn compounds.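 Also: peak tail current of the secondary pulse compared with the same well before compound.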"}
{"molecular_target": "human ether-à-go-go-related gene (hERG) potassium channel (human, UniProt Q12809)", "sequence (Q12809 whole entry, looked up)": "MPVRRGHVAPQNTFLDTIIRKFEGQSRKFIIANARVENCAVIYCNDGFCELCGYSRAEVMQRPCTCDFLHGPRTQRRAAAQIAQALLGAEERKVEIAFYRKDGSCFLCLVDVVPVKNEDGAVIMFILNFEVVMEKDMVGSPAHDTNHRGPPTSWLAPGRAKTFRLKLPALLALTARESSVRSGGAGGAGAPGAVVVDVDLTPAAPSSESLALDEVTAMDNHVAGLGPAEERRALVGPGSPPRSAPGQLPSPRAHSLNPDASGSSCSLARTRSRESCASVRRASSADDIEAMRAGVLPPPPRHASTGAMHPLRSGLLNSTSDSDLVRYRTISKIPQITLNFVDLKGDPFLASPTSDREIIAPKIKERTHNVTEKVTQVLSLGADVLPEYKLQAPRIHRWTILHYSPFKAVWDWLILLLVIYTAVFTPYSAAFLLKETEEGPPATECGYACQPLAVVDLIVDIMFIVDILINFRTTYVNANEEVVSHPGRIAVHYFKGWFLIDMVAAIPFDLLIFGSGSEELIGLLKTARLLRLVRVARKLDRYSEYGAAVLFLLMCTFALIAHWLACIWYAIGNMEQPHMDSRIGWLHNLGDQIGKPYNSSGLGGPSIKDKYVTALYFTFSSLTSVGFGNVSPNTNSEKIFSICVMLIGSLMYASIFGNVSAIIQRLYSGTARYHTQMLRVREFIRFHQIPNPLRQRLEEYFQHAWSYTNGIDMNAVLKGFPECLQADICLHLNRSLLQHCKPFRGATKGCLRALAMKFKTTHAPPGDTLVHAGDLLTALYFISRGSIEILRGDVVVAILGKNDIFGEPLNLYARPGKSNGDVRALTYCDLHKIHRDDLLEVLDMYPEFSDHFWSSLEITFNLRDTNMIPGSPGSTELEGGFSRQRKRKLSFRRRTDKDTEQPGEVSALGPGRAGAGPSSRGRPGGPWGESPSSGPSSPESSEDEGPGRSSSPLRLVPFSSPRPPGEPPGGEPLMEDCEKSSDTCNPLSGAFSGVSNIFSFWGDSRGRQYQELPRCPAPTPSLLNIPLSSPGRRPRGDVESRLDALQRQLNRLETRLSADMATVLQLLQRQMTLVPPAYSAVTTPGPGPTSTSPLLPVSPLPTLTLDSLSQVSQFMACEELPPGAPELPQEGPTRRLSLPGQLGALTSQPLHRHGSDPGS", "assay": "primary screen, population patch clamp on CHO cells stably expressing hERG; higher = less effect of the substance", "units": {"hERG current change (%, negative = inhibition) at 10uM": "%"}}
{"smiles": "COc1cc2c(C(=O)NCCCN3CCN(c4cccc(Cl)c4)CC3)cn(C)c(=O)c2cc1OC", "hERG current change (%, negative = inhibition) at 10uM": -46}
{"smiles": "O=C1CC2(CCCCCC2)Oc2ccccc21", "hERG current change (%, negative = inhibition) at 10uM": -6.74}
{"smiles": "CC(=O)C(c1ccccc1)C(c1ccccc1)C(C)[N+](=O)[O-]", "note": "(stereo not drawn)", "hERG current change (%, negative = inhibition) at 10uM": 14.3}
{"smiles": "C/C(=N\\NC(=O)c1ccccc1O)c1ccc(Br)s1", "hERG current change (%, negative = inhibition) at 10uM": 11}
{"smiles": "O=C(CSc1nc2c(c(=O)n1-c1ccccc1)SCC2)N1CCOCC1", "hERG current change (%, negative = inhibition) at 10uM": 5.25}
{"smiles": "Cl.OC(COc1ccc(Cl)cc1Cl)CN1CCc2ccccc2C1", "note": "(stereo not drawn)", "hERG current change (%, negative = inhibition) at 10uM": -58.6}
{"smiles": "COc1ccc(CCC(=O)NCCS(=O)(=O)N2CCN(c3ccc(F)cc3)CC2)cc1", "hERG current change (%, negative = inhibition) at 10uM": -58.8}
{"smiles": "C[n+]1cn(Cc2cc(Cl)ccc2OC(F)F)c2ccccc21.[Br-]", "hERG current change (%, negative = inhibition) at 10uM": 2.96}
{"smiles": "CC(C)NC(=O)C1(O)c2ccccc2NC(=O)N1c1ccc(Cl)c(Cl)c1", "note": "(stereo not drawn)", "hERG current change (%, negative = inhibition) at 10uM": 9.1}
{"smiles": "CC(C)(C)c1ccccc1NC(=S)NC1CCCC1", "hERG current change (%, negative = inhibition) at 10uM": 1.41}
{"smiles": "Cc1sc2nc(CN3CCCC3)nc(Cl)c2c1C", "hERG current change (%, negative = inhibition) at 10uM": -4.03}
{"smiles": "Cc1c(C(=O)NCc2ccco2)oc2c(F)cccc12", "hERG current change (%, negative = inhibition) at 10uM": 1.08}
{"smiles": "COc1ccc(N(C(=O)/C=C/c2ccccc2)C2=CC3CCC(C2)N3C)cc1.Cl", "note": "(stereo not drawn)", "hERG current change (%, negative = inhibition) at 10uM": -74.6}
{"smiles": "CC(=O)Nc1ccc(S(=O)(=O)N2CCN(CCCOc3ccccc3Cl)CC2)cc1", "hERG current change (%, negative = inhibition) at 10uM": -49.6}
{"smiles": "O=C(CCn1nnc2ccccc21)Nc1nnc(-c2ccccc2F)s1", "hERG current change (%, negative = inhibition) at 10uM": 3.13}
{"smiles": "c1ccc(Cc2noc(CN3CCCN(C4Cc5ccccc5C4)CC3)n2)cc1", "hERG current change (%, negative = inhibition) at 10uM": -80}
{"smiles": "CCCn1cnc2cc(NCc3ccc(Br)cc3)ccc21", "hERG current change (%, negative = inhibition) at 10uM": -73.9}
{"smiles": "CC(=O)N1CCN(Cc2nc3cc(NC(=O)c4ccc(Cl)cc4)ccc3n2C)CC1", "hERG current change (%, negative = inhibition) at 10uM": -65.8}
{"smiles": "Cl.OCCNc1nc(N2CCCCC2)nc2ccccc12", "hERG current change (%, negative = inhibition) at 10uM": -58.2}
{"smiles": "CC1=Nn2c(nnc2-c2ccco2)SC1", "hERG current change (%, negative = inhibition) at 10uM": -3.87}
{"smiles": "Cn1c(SCC(=O)Nc2ccccc2O)nnc1-c1ccco1", "hERG current change (%, negative = inhibition) at 10uM": -27.4}
{"smiles": "CSc1ncccc1C(=O)Nc1nccs1", "hERG current change (%, negative = inhibition) at 10uM": -22.8}
{"smiles": "Cc1ccccc1NS(=O)(=O)c1ccc2[nH]cc(C(=O)NCCCN3CCOCC3)c(=O)c2c1", "hERG current change (%, negative = inhibition) at 10uM": 14.5}
{"smiles": "CCC(CC)c1nn2c(N)c(/C=C3\\C=Nc4ccccc43)c(=O)nc2s1", "hERG current change (%, negative = inhibition) at 10uM": 0.567}
{"smiles": "Cc1ccc(-n2nc3c(=O)n(CC(=O)NCCC4=CCCCC4)nc(C)c3c2C)cc1", "hERG current change (%, negative = inhibition) at 10uM": 2.08}
{"smiles": "Cc1cccnc1NC(=O)C1CCN(S(=O)(=O)c2ccc3c(c2)CCC(=O)N3)CC1", "hERG current change (%, negative = inhibition) at 10uM": 16.1}
{"smiles": "CCOC(=O)c1c(NC(=O)CCS(=O)(=O)c2ccccc2)sc2c1CCN(C(C)C)C2.Cl", "hERG current change (%, negative = inhibition) at 10uM": -72.4}
{"smiles": "CN(Cc1ccccc1)c1ccc(N2C(=O)CCCC2=O)cc1[N+](=O)[O-]", "hERG current change (%, negative = inhibition) at 10uM": 6.5}
{"smiles": "CN1C(=O)c2ccc(C(=O)Nc3ccccc3O)cc2C1=O", "hERG current change (%, negative = inhibition) at 10uM": 4.6}
{"smiles": "O=C(Nc1ccnn1C1CCN(Cc2ccccc2)CC1)C1CCCC1", "hERG current change (%, negative = inhibition) at 10uM": -36.7}
{"smiles": "CSC1=N/C(=C/c2ccc(-n3cncn3)cc2)C(=O)N1", "hERG current change (%, negative = inhibition) at 10uM": 6.6}
{"smiles": "COc1ccc(/C=N/N=C/c2ccc(OC)cc2)cc1", "hERG current change (%, negative = inhibition) at 10uM": 14}
{"smiles": "O=C(CNC(=O)C(c1ccccc1)c1ccccc1)N/N=C/c1ccc(O)cc1O", "hERG current change (%, negative = inhibition) at 10uM": -4.68}
{"smiles": "COc1ccccc1CN1CCN(Cc2ccc3ccccc3c2)CC1.O=C(O)C(=O)O", "hERG current change (%, negative = inhibition) at 10uM": -36.7}
{"smiles": "Oc1ccccc1C1=NN(c2ccccc2)C(c2ccc(F)cc2)C1", "note": "(stereo not drawn)", "hERG current change (%, negative = inhibition) at 10uM": 9.68}
{"smiles": "CC(C)Nc1nnc(SCC(=O)/C=C2\\N(C)c3ccccc3C2(C)C)s1", "hERG current change (%, negative = inhibition) at 10uM": -65.1}
{"smiles": "CCN(CC)S(=O)(=O)c1cccc(NC(=O)COC(=O)c2n[nH]c(=O)c3ccccc23)c1", "hERG current change (%, negative = inhibition) at 10uM": -2.07}
{"smiles": "CC1CC(C)CN(C(=O)Nc2ccccc2F)C1", "note": "(stereo not drawn)", "hERG current change (%, negative = inhibition) at 10uM": 22.9}
{"smiles": "C=CCOc1ccccc1CNCCc1ccc(S(N)(=O)=O)cc1.Cl", "hERG current change (%, negative = inhibition) at 10uM": -37.2}
{"smiles": "CCOC(=O)C1CCCN(C2=NC(=O)/C(=C/c3ccc(OC)cc3)S2)C1", "note": "(stereo not drawn)", "hERG current change (%, negative = inhibition) at 10uM": -20.1}
{"smiles": "O=C(O)CC(NC(=O)OCc1ccccc1)c1ccc(Br)cc1", "note": "(stereo not drawn)", "hERG current change (%, negative = inhibition) at 10uM": 20.2}
{"smiles": "O=C(Nc1nnc(Cc2ccccc2)s1)Nc1ccccc1F", "hERG current change (%, negative = inhibition) at 10uM": 11.1}
{"smiles": "CC(CCc1ccccc1)NC(=O)CNC(=O)COc1ccccc1", "note": "(stereo not drawn)", "hERG current change (%, negative = inhibition) at 10uM": -0.873}
{"smiles": "C#CCNC(=O)C1=C[C@H](c2coc3ccccc3c2=O)[C@@H](CCCO)[C@H](OCC)O1", "hERG current change (%, negative = inhibition) at 10uM": -23.3}
{"smiles": "COc1ccc(NC(=O)CCCc2ccc(OC)c(C)c2)cc1", "hERG current change (%, negative = inhibition) at 10uM": 3.93}
